# Assay outcomes as filed in PubChem.
# HCV inhibitor: qHTS Assay for Inhibitors of Hepatitis C Virus (HCV). 340,000 tested, 3.4% active. Huh7.5.1 HCVcc-Cre infection, luciferase reporter, 44 h. Potency, µM (series often up to 41.8 µM), usual class: inhibitors
#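 Reporter virus HCVcc-Cre (~0.5 moi) infects cells exposed to compound; seeding density 1,000 cells/well with 4 h settling beforehand. Luminescence, 15 sec read, taken 44 h post-infection following a 15 min RT substrate incubation.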
# SARS PLpro yeast: qHTS of Yeast-based Assay for SARS-CoV PLP; S. cerevisiae expressing SARS-CoV PLpro, growth rescue; Potency, µM (titrated, usually from 32.9 µM), most hits filed as activators; 330,000 tested, 0.19% active; calls by dose curve; also: nearly all actives have a fitted effect of over 55% in size
# Pf growth 48h: Primary qHTS for delayed death inhibitors of the malarial parasite plastid, 48 hour incubation; Potency, µM (highest dose often 28.7 µM), usual class: inhibitors; 310,000 tested, 5.9% active; P. falciparum luciferase growth in erythrocytes, 48 h
#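 Luciferase-expressing parasites in RBCs, 2% Hct / 0.1% parasitemia final; RPMI 1640 + 0.5% Albumax; 37 C, 5% CO2, one generation; luminescence read-out, lower signal = inhibition.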
# AMA1 RON2 block: qHTS for Inhibitors of AMA1-RON; Towards Development of Antimalarial Drug Lead: Primary Screen. Plasmodium falciparum AMA1 (3D7) - RON2 peptide interaction. AID 720542, 2013. 360,000 tested, 0.2% active. AlphaScreen AMA1-biotinylated RON2 peptide binding. Potency, µM (doses to about 58.2 µM), most hits filed as inhibitors; also: nearly all actives have a fitted effect of over 45% in size
#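 AMA1 (3D7) with his tag at 25 nM final met compounds first, then biotinylated RON2 peptide at 25 nM; detection used donor plus acceptor beads, 10 µg/mL apiece, read by AlphaScreen after 30 min at room temperature.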
# NS1 inh: qHTS Assay for Inhibitors of Influenza NS1 Protein Function; 270,000 tested, 0.4% active; Potency, µM (top dose mostly 46.1 µM); AID 2326, 2010; calls by dose curve; also: actives are rising curves; nearly all actives have a fitted effect of over 50% in size
#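 In this qHTS, NS1 from influenza A is expressed in budding yeast, where it slows growth. Cells are switched from glucose to 2% galactose medium (pH 6.0, -URA), treated with compound, and growth recovery is read at OD600.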
# Pf growth 96h: Primary qHTS for delayed death inhibitors of the malarial parasite plastid, 96 hour incubation | P. falciparum luciferase reporter growth, 96 h | Potency, µM (titrated, usually from 28.7 µM), most hits filed as inhibitors | 320,000 tested, 6.9% active
#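 96 h incubation, 37 C, 5% CO2, of luciferase-reporter P. falciparum-infected RBCs (2% hematocrit, 0.05% parasitemia final) with test compounds; endpoint luminescence.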
# A number is an active result; – = inactive; ? = inconclusive; · = no result shown; [ ] = remark or other dose. The list is not random: actives were taken first. Their share in the collection is about 12%. Unless noted, calls follow the shape of the dose curve; as a rule, active = well fitted curve in the direction sought with a large enough effect; inconclusive = small, poorly fitted or top-dose-only effect, or another doubt; inactive = no such curve, though single readings can be large; an effect the other way counts as inactive or inconclusive.
SMILES,HCV inhibitor,SARS PLpro yeast,Pf growth 48h,AMA1 RON2 block,NS1 inh,Pf growth 96h
O=C(O)CN1C(=O)/C(=C\c2cccc(OCc3ccccc3)c2)SC1=S,–,–,–,–,–,14.7µM
C(=C\n1nnc2ccccc21)/c1ccc[nH]1,–,–,–,?,·,–
Cc1ccccc1NC(=O)c1ccc(CN2CCc3ccccc3C2)cc1,?,–,–,–,–,–
Cc1cc(C)c2cc(C(=O)Nc3ccccc3)[nH]c2c1,?,–,?,–,–,8.28µM
O=C(CN1C(=O)NC2(CCCC2)C1=O)Nc1nc(-c2ccc(F)c(F)c2)cs1,4µM,–,?,–,·,?
Cc1ccc(S(=O)(=O)C2(C(=O)N3CCN(C4CCCCC4)CC3)CC2)cc1,–,–,–,–,–,–
O=C(Nc1ccc(N2CCCCC2)cc1)c1ccc2ccccc2n1,10µM,–,–,?,–,–
NS(=O)(=O)c1ccc(NC(=O)Nc2ccccc2F)cc1,·,·,·,·,–,·
Cc1cc(C)c(NC(=O)CN2C(=O)NC3(CCc4ccccc43)C2=O)c(Cl)c1 (configuration not stated),–,–,·,–,·,·
COc1ccccc1-n1c(SCC(=O)Nc2nnc(C)s2)nc2c(c1=O)SCC2,–,–,–,–,–,12µM
COc1ccc(C(CNC(=O)c2oc3ccc(Br)cc3c2C)N2CCCCC2)cc1 (configuration not stated),13µM,–,?,–,·,–
COc1ccc(-c2cc(C(=O)NCc3ccco3)c3ccccc3n2)cc1OC,?,·,·,–,·,·
Cc1cc(CN2CCCCC2C(=O)Nc2ccc(Oc3cccnc3)cc2)oc1C (configuration not stated),–,·,?,–,–,?
NC(=O)CC(NC(=O)Cc1cccc2ccccc12)c1ccc(NC2CC3CCC2C3)c([N+](=O)[O-])c1 (configuration not stated),11.2µM,–,–,–,–,?
CC(C)(C)c1cc(NC(=O)Nc2ccc(Cl)cc2Cl)no1,?,–,?,–,–,–
CCOC(=O)CC(=O)CSc1nc2cc(C)ccc2cc1C,?,–,?,–,–,13µM
COc1ccccc1Nc1nnc(Cc2ccccc2)c(=O)[nH]1,–,–,–,–,·,12µM
CC(C)c1ccc(CCNC(=O)c2ccc([N+](=O)[O-])cc2)cc1,11µM,–,?,?,–,?
COc1ccc(CC(=O)N2CCC(c3ccccc3)C2)cc1 (configuration not stated),–,–,–,–,–,–
OC(c1ccccc1)c1ncc(-c2cccc(F)c2)[nH]1 (configuration not stated),·,·,·,–,·,·
Cc1c(C(=O)NCCO)[n+](=O)c2ccccc2n1[O-],·,·,–,·,·,–
O=C(NC1CC1)c1cccc(Nc2ccc(-c3ccc4c(c3)OCCO4)nn2)c1,10µM,–,?,–,–,–[5.75 µM]
CN(CCO)CCC(=O)NC1(C)CS(=O)(=O)CC1S(=O)(=O)O (configuration not stated),–,–,–,–,–,–
CCOC(=O)c1ccc(NS(=O)(=O)c2c(C)n[nH]c2C)cc1,–,–,–,–,·,–
Clc1ccc2[nH]c3c(NCCCN4CCOCC4)ncnc3c2c1,?,–,0.41µM,–,–,–
CCOC(=O)c1c(C)[nH]c(C)c1S(=O)(=O)NCCCN1CCOCC1,–,–,–,–,–,?
COc1ccc(NC(C)C(=O)Nc2cccc(S(=O)(=O)N3CCOCC3)c2)cc1OC (configuration not stated),13µM,–,·,–,·,·
